G9a inh = G9a (human) methyltransferase inhibition; actives 8.8% (n = 350,000); Potency, µM (titrated, usually from 102 µM), most hits filed as inhibitors; G9a H3K9 monomethylation, AlphaScreen, 2 h; also: nearly all actives have a fitted effect of over 75% in size
Target sequence (Q96KQ7 913-1193 limits assumed): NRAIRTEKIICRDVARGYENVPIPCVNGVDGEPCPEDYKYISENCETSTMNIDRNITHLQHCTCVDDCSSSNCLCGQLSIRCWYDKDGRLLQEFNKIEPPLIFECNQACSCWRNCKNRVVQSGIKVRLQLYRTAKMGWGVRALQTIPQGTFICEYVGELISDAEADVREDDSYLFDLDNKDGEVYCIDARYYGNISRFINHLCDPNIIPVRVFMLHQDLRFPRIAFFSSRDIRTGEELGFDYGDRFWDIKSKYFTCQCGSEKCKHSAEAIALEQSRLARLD
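AlphaScreen detection with an anti-monomethyl H3K9 antibody quantified product after a 2 h room-temperature reaction containing 500 nM biotinylated H3K9 peptide, 20 µM SAM and 20 nM enzyme, which had been preincubated 15 min with compound.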
Sfp PPTase inh = Sfp phosphopantetheinyl transferase inhibition. actives 3.5% (n = 310,000). Q9F4F7. Biochemical Sfp PPTase activity, qHTS. Potency, µM, usual class: inhibitors. AID 1490;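 also: the enzyme is Sfp with the accession as filed and its product quenches rhodamine fluorescence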
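With Hepes-Na pH 7.6 buffer containing 10 mM MgCl2, Sfp (15 nM) modified BHQ-2-YbbR (12.5 uM) using rhodamine-CoA (5 uM). Two reads 30 minutes apart at 525/598 nm yielded each well's rate.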
BAZ2B block = blocks human BAZ2B; AlphaScreen BAZ2B-H3K14Ac peptide displacement; Potency, µM (series often up to 114 µM), hits mostly inhibitors; actives 4.4% (n = 360,000); AID 504333; also: nearly all actives have a fitted effect of over 60% in size
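BAZ2B 50 nM plus b-H3(5-23)K14Ac 50 nM, PBS pH 7.4/0.01% Tween-20, 30 min RT; compound added (max 110 uM), 30 min RT; streptavidin donor/Ni-chelate acceptor beads 10 ug/mL final, 20 min dark; AlphaScreen read.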
ALOX12 inh = blocks human arachidonate 12S-lipoxygenase; P18054; purified 12hLO, xylenol orange hydroperoxide absorbance; Potency, µM (highest dose often 108 µM), actives largely listed as inhibitors; actives 1.1% (n = 580,000)
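Hydroperoxide product was detected by ferrous iron/xylenol orange as the 573 to 405 nm absorbance ratio. Arachidonic acid at 40 uM (final) was turned over for 30 min at room temperature by 150 nM human 12hLO, pH 7.0 Hepes buffer, after 15 min compound preincubation.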
HP1b binding inh = inhibitors of HP1-beta chromodomain binding to methylated histone tails; AID 540317; AlphaScreen HP1-beta / biotin-H3K9me3 peptide binding; P83916; actives 0.56% (n = 390,000); Potency, µM (highest dose often 114 µM), hits mostly inhibitors; also: nearly all actives have a fitted effect of over 70% in size
Target sequence (P83916 whole entry, looked up): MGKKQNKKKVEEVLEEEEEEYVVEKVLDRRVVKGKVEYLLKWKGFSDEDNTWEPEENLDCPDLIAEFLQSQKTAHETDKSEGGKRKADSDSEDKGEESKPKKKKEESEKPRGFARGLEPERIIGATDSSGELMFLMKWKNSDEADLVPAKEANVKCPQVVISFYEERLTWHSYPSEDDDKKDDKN
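HP1-beta protein (50 nM final) preincubated 30 min at room temperature with biotinylated H3(1-18)K9me3 peptide (50 nM) in PBS pH 7.4, 0.01% Tween-20, then compound added for 30 min. AlphaScreen streptavidin donor/nickel chelate acceptor beads (10 ug/mL final), 30 min dark, luminescence read.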
JMJD2A Tudor = inhibitors of human JMJD2A Tudor domain; O75164; AlphaScreen JMJD2A-Tudor / H3K4me3 peptide binding; Potency, µM (highest dose often 114 µM), usual class: inhibitors; actives 4.4% (n = 390,000); AID 504339; also: nearly all actives have a fitted effect of over 50% in size
Large screens that a line does not name were inactive; ! = not active in a repeat. Compounds with a hit are over-represented: about 8.7% of the library has one in this group of screens. Calls follow the shape of the dose curve; as a rule, active = well fitted curve in the direction sought with a large enough effect; inconclusive = small, poorly fitted or top-dose-only effect, or another doubt; inactive = no such curve, though single readings can be large; an effect the other way counts as inactive or inconclusive.

N#C/C(=C\c1cccs1)C(=O)Nc1ccccn1	G9a inh 56µM
COc1ccccc1CNc1cccc(C)n1	none (no result: G9a inh, Sfp PPTase inh, BAZ2B block, HP1b binding inh, JMJD2A Tudor)
Fc1ccccc1-c1n[nH]c(=S)n1CC1CCCO1 (stereo unspecified)	none
CN1CCN(C(=O)c2cnc(-c3ccccn3)nc2)[C@H]2CS(=O)(=O)C[C@H]21	none (no result: G9a inh, Sfp PPTase inh, BAZ2B block, HP1b binding inh, JMJD2A Tudor)
CCn1nc(C(=O)NCC2(c3ccccc3)CCC2)c2ccccc2c1=O	none (no result: G9a inh, Sfp PPTase inh, BAZ2B block, HP1b binding inh, JMJD2A Tudor)
COc1cccc(/C=N/NC(=O)c2cc(-c3ccccn3)nc3ccccc23)c1O	JMJD2A Tudor 56µM (no result: Sfp PPTase inh)
O=C(C1=C[C@@H]2[C@H]3C(=O)N(c4cccc(Cl)c4)C(=O)[C@H]3[C@@H](C(=O)c3ccc(Cl)cc3)N2C=C1)c1ccccc1	G9a inh 3.2µM, JMJD2A Tudor inconclusive (no result: ALOX12 inh)
Cn1c(CNC(=O)CSc2n[nH]c(-c3ccccc3)n2)nc2ccccc21	none (no result: Sfp PPTase inh)
COc1ccc(-c2c3c(=O)n(C)c(=O)n(C)c3cn2-c2cccc(N)c2)cc1	G9a inh 11.2µM, BAZ2B block inconclusive, HP1b binding inh inconclusive, JMJD2A Tudor inconclusive (no result: Sfp PPTase inh)
CCOc1cc(/C=N\NC(=O)OC(C)(C)C)ccc1OC(=O)c1ccco1	ALOX12 inh inconclusive, JMJD2A Tudor 20µM (no result: BAZ2B block)
CCN1C(=NCc2ccccc2)N[C@@H](c2ccccc2)[C@H](C(=O)OC)[C@H]1C	G9a inh inconclusive
O=C(O)c1cccnc1SC1CC(=O)N(c2ccccc2)C1=O (stereo unspecified)	G9a inh 56µM
C[N+]1(CC#CC(O)(c2ccccc2)c2ccccc2)CCCC1	G9a inh 8.9µM, ALOX12 inh inconclusive, JMJD2A Tudor inconclusive
CCN(c1ccccc1)S(=O)(=O)c1ccc(C(=O)N(CCCN(C)C)c2nc3c(C)cccc3s2)cc1	BAZ2B block 28.2µM, ALOX12 inh inconclusive, JMJD2A Tudor 44.7µM (no result: G9a inh)
CN(CC(=O)Nc1ccc(Cl)cc1)C(=O)COc1cccc(F)c1	ALOX12 inh 40µM (no result: G9a inh, Sfp PPTase inh, BAZ2B block, HP1b binding inh, JMJD2A Tudor)
CCCCOc1ccc(Cc2cnc(N)nc2N)cc1	none (no result: G9a inh)
CC(C)C(=O)N1Cc2ccccc2CC2(CCCN(Cc3ccccc3)C2)C1 (stereo unspecified)	none (no result: G9a inh, Sfp PPTase inh, BAZ2B block, HP1b binding inh, JMJD2A Tudor)
CCCCC(=O)Nc1ccc(C(N)=O)cc1	none
CCOc1cccc(OCCOCCNC(C)(C)C)c1	G9a inh 14µM, BAZ2B block 45µM, ALOX12 inh inconclusive, JMJD2A Tudor 22µM
COC(=O)C1Cc2c([nH]c3ccccc23)C(C(C)C)N1 (stereo unspecified)	G9a inh 44.7µM (no result: ALOX12 inh)
O=C1CCCC2=C1C(c1ccc(O)c(O)c1)Nc1ccc3ccccc3c12 (stereo unspecified)	HP1b binding inh inconclusive, JMJD2A Tudor 28µM (no result: G9a inh, Sfp PPTase inh, BAZ2B block)
CCNC(=S)NCc1ccc(OC)c(OC)c1	none
Cc1onc(-c2ccccc2)c1C(=O)NNC(=S)NC(=O)c1ccc2c(c1)OCO2	G9a inh 50µM, ALOX12 inh inconclusive
CCOc1ccc(-c2nnc(SCC(=O)NC(C)(C)C)nc2-c2ccc(OCC)c(OC)c2)cc1OC	G9a inh 50µM, JMJD2A Tudor inconclusive
CCc1ccccc1-n1c(SCC(=O)N2CCCC2)nnc1-c1ccccn1	BAZ2B block 56µM, JMJD2A Tudor inconclusive
Cc1ccsc1/C=C(\C#N)c1nc(-c2ccc3ccccc3c2)cs1	none (no result: G9a inh, Sfp PPTase inh, BAZ2B block, HP1b binding inh, JMJD2A Tudor)
CCC(C)C(N)C1=NC(C(=O)N[C@@H](CC(C)C)C(=O)N[C@H](CCC(=O)[O-])C(=O)N[C@H](C(=O)N[C@H]2CCCCNC(=O)[C@H](CC(N)=O)NC(=O)[C@@H](CC(=O)[O-])NC(=O)[C@H](Cc3cnc[nH]3)NC(=O)[C@@H](Cc3ccccc3)NC(=O)[C@H]([C@@H](C)CC)NC(=O)[C@@H](CCCN)NC2=O)[C@@H](C)CC)CS1.[Zn+2] (stereo partly specified)	HP1b binding inh 13µM, JMJD2A Tudor 2.8µM (no result: G9a inh, Sfp PPTase inh, BAZ2B block, ALOX12 inh)
COc1ccc(-c2cc(C(=O)NCCC(=O)N3CCCC3)c3ccccc3n2)cc1OC	none (no result: G9a inh, Sfp PPTase inh, BAZ2B block, HP1b binding inh, JMJD2A Tudor)
Cc1cc(C)c2nc(C)cc(N/N=C/c3ccc(O)cc3)c2c1	G9a inh inconclusive, Sfp PPTase inh inconclusive, BAZ2B block 40µM, ALOX12 inh inconclusive, JMJD2A Tudor 50µM
CCN1C(=NCCCOC(C)C)N[C@@H](CCc2ccccc2)[C@H](C(=O)NCCCOC(C)C)[C@H]1C	ALOX12 inh inconclusive, JMJD2A Tudor inconclusive (no result: G9a inh)
CCOC(=O)CN1C(=O)S/C(=C\c2ccc(-c3ccc(C(=O)O)c(Cl)c3)o2)C1=O	G9a inh 50µM, Sfp PPTase inh 50µM, BAZ2B block inconclusive, ALOX12 inh inconclusive, JMJD2A Tudor 79µM
COc1cccc(S(=O)(=O)Nc2ccc3sc(C)nc3c2)c1	G9a inh 22.4µM, Sfp PPTase inh inconclusive, ALOX12 inh inconclusive, JMJD2A Tudor 79.4µM
CC1=C(C(=O)OCC(F)(F)C(F)(F)F)C(c2cc3c(cc2Br)OCO3)NC(=O)N1 (stereo unspecified)	none (no result: G9a inh, Sfp PPTase inh, BAZ2B block, HP1b binding inh, JMJD2A Tudor)
CN1CCN(S(=O)(=O)c2ccc3ccccc3c2)CC1	none
COc1ccc(Nc2ncnc3sccc23)cc1	G9a inh 44.7µM, ALOX12 inh inconclusive
O=C(N/N=C\c1ccc([N+](=O)[O-])o1)c1cncc(Br)c1	none
COC(=O)CN1C(=O)S/C(=C/c2cc(C)n(C)c2C)C1=O	G9a inh inconclusive, BAZ2B block inconclusive, ALOX12 inh inconclusive, JMJD2A Tudor inconclusive
CCOCCCn1c(=O)c2ccccc2n2c(=S)[nH]nc12	G9a inh 10µM, ALOX12 inh 4µM, JMJD2A Tudor 4µM
CCn1ccc2sc(C)c(C(=O)N3CCN(c4ccc(F)cc4)CC3)c2c1=O	none (no result: G9a inh, Sfp PPTase inh, BAZ2B block, HP1b binding inh, JMJD2A Tudor)
COCCn1cnnc1CNc1cc(C)nc2c(C)c(C)nn12	none (no result: G9a inh, Sfp PPTase inh, BAZ2B block, HP1b binding inh, JMJD2A Tudor)
O=C(NC1C[C@H]2CC[C@@H](C1)N2C(=O)CCC1CCCC1)c1ccncc1 (stereo partly specified)	none (no result: G9a inh, Sfp PPTase inh, BAZ2B block, HP1b binding inh, JMJD2A Tudor)
COc1ccc(C(CC(=O)Nc2cc(OC)c(OC)c(OC)c2)N2Cc3ccccc3C2=O)cc1 (stereo unspecified)	ALOX12 inh inconclusive (no result: Sfp PPTase inh)
Cc1ccc2nc(NNC(=O)c3ccc(S(=O)(=O)N4CCc5ccccc5C4)cc3)sc2c1	BAZ2B block 4.5µM, ALOX12 inh inconclusive, JMJD2A Tudor inconclusive
